This passage reports remaining activity results from PubChem BioAssay.

Unmarked numbers belong to inactive results. The rule behind the calls is not given here.

The experiment deals with Aerobactin synthetase IucA (Klebsiella pneumoniae, hypervirulent). Put plainly: biochemical IucA inhibition screen of LOPAC library by absorbance (AID 1346212).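 Note: 100% = no compound wells and 0% = no enzyme wells.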 Conditions: IucA enzyme assay, absorbance (OD) readout; active compounds read low;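 tested at 8 µM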.
Take `C/C=C1\C(=O)C[C@H]2[C@@H]3CCC4=CC(=O)CC[C@]4(C)[C@H]3CC[C@]12C`: the remaining activity is 101%.

Regarding `CCN(c1nc(N)c(C(=O)N=C(N)N)nc1Cl)C(C)C`, the remaining activity is 109%.

For `C[C@H]1C[C@H]2[C@@H]3CCC4=CC(=O)C=C[C@]4(C)[C@@]3(Cl)[C@@H](O)C[C@]2(C)[C@@]1(O)C(=O)CO`, the remaining activity was 107%.

`N=C(N)SCCc1cccc(CCSC(=N)N)c1`: the remaining activity is 110%.

Take `CC(C)(C)c1onc(OCP(=O)(O)O)c1CC(N)C(=O)O` (stereo not given): the remaining activity was 112%.

As to `Oc1ccc(/C=C/c2ccc(/C=C/c3ccc(O)cc3)c(Br)c2)cc1`, the remaining activity is 85%.

For the compound `c1cnc2c(c1)ccc1cccnc12`, the remaining activity is 101%.

Regarding `CCCn1c(=O)c2[nH]c(-c3ccc(OCC(=O)NCCN)cc3)nc2n(CCC)c1=O`, the remaining activity was 109%.

For the compound `O=C(NCCO)c1ccc2c(c1)nc(Nc1cccc(Cl)c1)c1ccncc12`, the remaining activity was 90%.

For `O=C(O)C1CCNCC1`, the remaining activity was 111%.

For `NCCCCCCCCCCN`, the remaining activity is 104%.

In the case of `CC(C)C[C@H]1C(=O)N2CCC[C@H]2[C@]2(O)O[C@](NC(=O)[C@@H]3C=C4c5cccc6[nH]c(Br)c(c56)C[C@H]4N(C)C3)(C(C)C)C(=O)N12`, the remaining activity is 108%.

For `CN1[C@@H]2CC[C@H]1CC(OC(=O)[C@H](CO)c1ccccc1)C2` (stereo not given in full), the remaining activity is 107%.

On to `C[N+](C)(C)CCOC(=O)CCC(=O)OCC[N+](C)(C)C`, for which the remaining activity was 123%.

Turning to `O=C(O)C1=CCCN(CCON=C(c2ccccc2)c2ccccc2)C1`, the remaining activity is 104%.
